According to PubChem BioAssay AID1159580 (chemical genetic matrix, 2015):
Screen size: about 5,500 compounds; about 2,000 (36%) were called active. Inconclusive results (about 18%) are left out. Rule as the data show it: active = normalized growth mostly below about 0.91 (no sharp cut-off); inconclusive = no clear call, values can overlap the other calls; inactive = mostly above about 0.92. The list shows a part of the results.

Assay: chemical genetic growth profiling, strain panel (AID 1159580);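 also: tested at 20 µM; growth read once vehicle control cultures reached saturation at 30 °C; 1 = growth at the plate median or of vehicle wells; lower values mean less growth of the strain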
Details: S. cerevisiae deletion strains, growth OD

Measured: normalized growth

CC1CC[C@@]2(OC1)O[C@H]1CC3C4CC[C@@H]5CC(=O)CC[C@]5(C)C4CC[C@]3(C)[C@H]1[C@@H]2C (stereo not given in full)
inactive: locus YBR021W, strain FUR4, active compounds read low 1.01 | locus YBR229C, strain ROT2, active compounds read low 1.01 | locus YCL029C, strain bik1, active compounds read low 1.01 | locus YDL035C, strain GPR1, active compounds read low 1.05 | locus YDL074C, strain BRE1, active compounds read low 1.04 | locus YDL101C, strain DUN1, active compounds read low 0.975 | locus YDL134C, strain PPH21, active compounds read low 0.982 | locus YDL185W, strain tfp1, active compounds read low 0.982 | locus YDL192W, strain arf1, active compounds read low 1.01 | locus YDR101C, strain arx1, active compounds read low 1.02 | locus YDR150W, strain NUM1, active compounds read low 1 | locus YDR162C, strain NBP2, active compounds read low 1 | locus YDR318W, strain mcm21, active compounds read low 1 | locus YDR388W, active compounds read low 0.993 | locus YDR502C, strain sam2, active compounds read low 0.974 | locus YER110C, active compounds read low 0.994 | locus YER155C, strain BEM2, active compounds read low 0.985 | locus YER167W, strain BCK2, active compounds read low 1 | locus YGL078C, strain dbp3, active compounds read low 0.963 | locus YGL086W, strain mad1, active compounds read low 0.989 | locus YGL248W, strain PDE1, active compounds read low 0.973 | locus YGR078C, strain PAC10, active compounds read low 0.993 | locus YGR135W, strain pre9, active compounds read low 0.948 | locus YGR252W, strain gcn5, active compounds read low 0.997 | locus YHR079C, strain IRE1 (second series), active compounds read low 0.996 | locus YHR094C, strain hxt1, active compounds read low 0.985 | locus YHR129C, strain ARP1, active compounds read low 0.996 | locus YHR200W, strain rpn10, active compounds read low 0.987 | locus YIL066C, strain RNR3, active compounds read low 1.02 | locus YIL073C, strain SPO22, active compounds read low 0.983 | locus YIL125W, strain kgd1, active compounds read low 1 | locus YIR030C, strain dcg1, active compounds read low 0.98 | locus YJL095W, strain BCK1, active compounds read low 0.977 | locus YJL134W, strain LCB3, active compounds read low 0.991 | locus YJL168C, strain set2, active compounds read low 0.986 | locus YJL187C, strain SWE1 (second series), active compounds read low 0.968 | locus YKL009W, strain mrt4, active compounds read low 0.986 | locus YKL068W, active compounds read low 0.985 | locus YKL085W, strain MDH1 (second series), active compounds read low 0.984 | locus YKL085W, strain MDH1, active compounds read low 0.984 | locus YKR001C, strain vps1, active compounds read low 0.986 | locus YLR039C, strain RIC1, active compounds read low 0.996 | locus YLR058C, strain SHM2, active compounds read low 0.999 | locus YLR102C, strain apc9, active compounds read low 0.984 | locus YLR268W, strain sec22, active compounds read low 1.04 | locus YLR342W, strain FKS1 (second series), active compounds read low 1.07 | locus YLR371W, strain rom2, active compounds read low 1.01 | locus YLR418C, strain cdc73, active compounds read low 0.942 | locus YML016C, strain PPZ1, active compounds read low 0.988 | locus YML032C, strain rad52, active compounds read low 1.01 | locus YML124C, strain tub3, active compounds read low 0.995 | locus YMR078C, strain ctf18, active compounds read low 0.985 | locus YMR223W, strain ubp8, active compounds read low 0.996 | locus YMR307W, strain GAS1, active compounds read low 0.94 | locus YNL067W, strain RPL9B, active compounds read low 0.966 | locus YNL233W, strain BNI4, active compounds read low 0.972 | locus YNL250W, strain rad50, active compounds read low 0.929 | locus YNL271C, strain bni1, active compounds read low 0.981 | locus YNL298W, strain CLA4, active compounds read low 1 | locus YNL307C, strain MCK1, active compounds read low 0.986 | locus YNR052C, strain pop2, active compounds read low 0.972 | locus YOL006C, strain TOP1, active compounds read low 1.16 | locus YOL012C, strain htz1 1.11 | locus YOL147C, strain pex11, active compounds read low 1.01 | locus YOR061W, strain CKA2, active compounds read low 1.01 | locus YOR069W, strain VPS5, active compounds read low 0.989 | locus YOR136W, strain idh2, active compounds read low 0.992 | locus YOR144C, strain elg1, active compounds read low 0.992 | locus YOR184W, strain ser1, active compounds read low 1.06 | locus YOR316C, strain cot1, active compounds read low 0.986 | locus YPR119W, strain clb2, active compounds read low 0.985 | locus YPR141C, strain kar3, active compounds read low 0.973 | locus YPR163C, strain tif3, active compounds read low 0.993 | locus YPR167C, strain met16, active compounds read low 0.985 | strain wtn01, active compounds read low 1.01
